# Source: ChEMBL document CHEMBL4513216, “Probing the Open Global Health Chemical Diversity Library for Multistage-Active Starting Points for Next-Generation Antimalarials” (ACS Infect Dis, 2020)
# The whole screen tested about 69,000 compounds, of which about 8,600 (12%) showed an effect of 50% or more. This excerpt belongs to a sample that is enriched for strong results.
# System: Plasmodium berghei
# Experiment: Screen against P. berghei liver stage (PbLuc), transformed with Luciferase, at 10uM
# Type: functional, HepG2
# Settings: tested at 10 uM
row,SMILES,INHIBITION
1,c1cc(CNCC2OCCc3cn(CC4CCOCC4)nc32)ccn1 (stereo not given),19.9%
2,Cc1nc(C(=O)N2CCCC2c2noc(C3CC3)n2)c[nH]1 (stereo not given),31.8%
3,Cc1nnc2n1CCN(CCOc1ccc(C(C)(C)C)cc1)C2,13.3%
4,CCS(=O)(=O)N1C[C@@H](c2ccccc2)[C@@]2(CCNC2=O)C1,48.4%
5,CCn1cc(CN2CCCC(c3[nH]ncc3S(C)(=O)=O)C2)cn1 (stereo not given),57.2%
6,CC(C)(C)CC(=O)NCC1CCCS1 (stereo not given),43.4%
7,Cc1c(C2CC(=O)Nc3c2cnn3C(C)C)cnn1C (stereo not given),24.7%
8,Cc1ccccc1-n1cc(-c2ccnc(N[C@H](CO)C(C)C)n2)cn1,68.2%
9,CC(C)CN1CCN(C(=O)c2[nH]nnc2Nc2ccccc2F)CC1,64%
10,Cc1ccc(N2CC[C@@H]3O[C@@H](c4ccncn4)C[C@H]3C2)nn1,37.8%
11,COc1ccc(NC(C)c2nnnn2-c2ccccc2)cn1 (stereo not given),18.3%
12,CS(=O)(=O)c1ccc(NC(=O)CSc2ccc3c(c2)CCC3)cc1,31.2%
13,O=C(NC1CCN(c2cccc(OC(F)(F)F)c2)C1=O)C1CC1 (stereo not given),61.1%
14,CC(C)NC(=O)C(NC(=O)N1CCN(c2ccc(Cl)cc2)CC1)C(C)C (stereo not given),-9.39%
15,CN(C)c1ccc(C(=O)N2CCCC(n3cccn3)C2)nn1 (stereo not given),3.15%
16,c1cn(Cc2ccc(N3CCCN(C4CCCC4)CC3)nc2)cn1,13.5%
17,Cc1ccc(F)c(S(=O)(=O)Nc2cn(C)cc(Br)c2=O)c1,8.53%
18,CC(=O)c1cccc(-n2nc(C(C)=O)c(C(C)=O)c2C)c1,0.325%
19,O=C(COC1CCCC1)NCc1ccc(O)c(F)c1,-16.4%
20,Cc1ccc(CN2C[C@H](N3CCOCC3)[C@@H]3OCCC[C@@H]32)o1,-22.1%
21,Cc1cc(NCCc2c(C)n[nH]c2C)nc(-c2cccnc2)n1,16.69%
22,CC(=O)N1CCc2[nH]cnc2C1C1=CCCN(CCn2cccc2)C1 (stereo not given),12.8%
23,COc1ccc(C(=O)N(C)Cc2ncc(C)c(OC)c2C)c(OC)c1,1.11%
24,COc1cccc(C=CCCN2CCN(S(C)(=O)=O)CC2)c1,-104%

row,SMILES,INHIBITION
1,COCCCNC(=O)C(C)n1cc(Br)cn1 (stereo not given),-33.2%
2,CC(C)CN1Cc2c(C(=O)NC3CC3)ncn2-c2ccccc2S1(=O)=O,50.9%
3,CS(=O)(=O)c1ccc(CNC(=O)N2CCC(C(N)=O)CC2)cc1,-60.8%
4,O=C(Nc1cnccn1)[C@@H]1COC[C@H]2CN(C3CCC3)C[C@H]21,24.9%
5,COC(=O)CCNC(=O)c1cccc(C(=O)N(C)c2ccccc2)c1,43.4%
6,O=S(=O)(N1CCCC1)N1CC[C@H](c2ccccc2)[C@H]2NCCCC[C@H]21,52%
7,CN(C)C(=O)COCC1CN(Cc2cccs2)Cc2ncn(C)c21 (stereo not given),-47.8%
8,O=C1CCc2cc(S(=O)(=O)NC(=O)c3ccc4c(c3)OCO4)ccc2N1,39.4%
9,CC(C)NC(=O)[C@@H]1CN(Cc2nccs2)C[C@H]2OCC[C@H]21,71.1%
10,Cc1ccc(-c2nc(C3CCN(C(=O)c4ccn(C)n4)CC3)no2)cn1,-26.7%
11,O=C1CC2(CCN(S(=O)(=O)c3cccs3)C2)CN1c1ccccc1 (stereo not given),-0.104%
12,CN(CCCNC(=O)c1ccccc1OCC(N)=O)CC(F)(F)F,-52.1%
13,Cc1cc2c(=O)n(CCSc3cnn[nH]3)cnc2s1,36.7%
14,CNC(=O)[C@H]1C[C@@H]2CN(C(=O)c3ccccn3)C[C@@H]2N1S(C)(=O)=O,37.2%
15,CCOCCC(=O)Nc1cccc(Cl)c1C(N)=O,-39.2%
16,CN(C)S(=O)(=O)N1CCC2(CC1)CC(Oc1ccccn1)CO2 (stereo not given),-60.2%
17,Cn1nc2c(cc1=O)CN(Cc1nc(N)c3ccccc3n1)CC2,57.7%
18,CCN1CCN(C2CCN(Cc3nc(-c4ccoc4)no3)CC2)C1=O,26.3%
19,COCCCN(Cc1cnc(C2CCCCC2)nc1)C1CCN(C)CC1,49.4%
20,CC(C)CC(=O)N1CC(=O)c2sc(Nc3ccc(C#N)cc3)nc2C1,79.7%
21,CCOC1CCN(C(=O)NCCc2ccn(-c3ccccc3)n2)CC1,-10.1%
22,O=C(Cc1cccnc1)N1CCCC2(CCN(CC3CCOCC3)C2)C1 (stereo not given),18.5%
23,COc1cc2c(c(OC)c1OC)CCN(CCN1CCCCC1)CC2,54.8%
24,CNC(=O)C1CCN(C(=O)NCCc2ccc(Cl)s2)CC1,23.5%

row,SMILES,INHIBITION
1,CC(C)c1nnc2n1CC(CNC/C=C/c1ccccc1)CC2 (stereo not given),51.3%
2,Cc1n[nH]cc1CNC1CCN(c2ccccc2)CC1,49.9%
3,CN(Cc1ccn[nH]1)Cc1c[nH]nc1-c1ccc(F)cc1,77.2%
4,CN(C)C(=O)c1ccn(COc2ccccc2Cl)n1,-28%
5,C[C@@H]1CN(c2ccc(Cl)cn2)C[C@]1(C)O,4.161%
6,Cc1ccnn1CCC(=O)N(Cc1ccsc1)CC(C)C,41.5%
7,C=C(C)COc1cccc(C(=O)NCCCc2nnn[nH]2)c1,9.41%
8,Cn1cnnc1CN1CCC2(CCC(=O)N(Cc3ccccn3)C2)CC1,-42.2%
9,COc1cc(N2C[C@@H]3COC[C@@H](Cc4nc(C)no4)[C@@H]3C2)ncn1,65.7%
10,CCCC(=O)N(CCCN1CCOCC1)c1nc2c(Cl)cccc2s1,71.4%
11,CC1CCN(c2ccc3c(-c4ncc(C(=O)O)s4)noc3c2)CC1,23.1%
12,O=c1ccc2c([nH]1)CCN(S(=O)(=O)c1ccc3c(c1)OCCO3)C2,26%
13,CCCN1CCN(CC(O)c2ccc(OC(F)(F)F)cc2)CC1 (stereo not given),33.7%
14,CC(CN1CCCC1=O)NC(=O)c1ccc(-c2ccco2)[nH]c1=O (stereo not given),16.6%
15,COCc1noc(Cc2cc(Cl)c3c(c2)OCCCO3)n1,-69.2%
16,CSCc1ccc(N2CCN(c3ccc(Cl)cn3)CC2)nc1,38.3%
17,CN(Cc1nnc(C2CC2)o1)Cc1ccccc1N1CCOCC1,20.19%
18,Cc1ccccc1OCCCNC(=O)C1(C)CC(=O)N2C=CC=CC2=N1 (stereo not given),9.63%
19,CC(CNC(=O)N1CCS(=O)(=O)CC1)Cc1cccs1 (stereo not given),16.1%
20,O=C(N[C@@H]1CN(Cc2c[nH]nc2-c2ccccc2)C[C@H]1O)c1cc[nH]n1,-3.182%
21,O=C(CN1CCCCC1)Nc1cc(C(F)(F)F)ccc1-n1cccc1,9%
22,O=C(NCc1ccco1)[C@@]12CCO[C@@H]1CCN(c1ncccn1)C2,27.6%
